Measurements: article PMC5540273 (PLoS ONE, 2017)
Where two headings read alike, the source gives them in different places.

Assays:
Settings in all cases: n = 1
[1] = tested on: T1, RSK2(Kin.Dom.2-C-terminal)
T1 construct: gene RPS6KA3

[2] = tested on: T2, RSK3(Kin.Dom.1-N-terminal)
T2 construct: gene RPS6KA2

[3] = tested on: T3, RSK3(Kin.Dom.2-C-terminal)
T3 construct: gene RPS6KA2

[4] = tested on: T4, RSK4(Kin.Dom.1-N-terminal)
T4 construct: gene RPS6KA6

[5] = tested on: T5, RSK4(Kin.Dom.2-C-terminal)
T5 construct: gene RPS6KA6

[6] = tested on: S6K1
[7] = tested on: SBK1
[8] = tested on: SGK2
[9] = tested on: SGK3
[10] = tested on: SGK
[11] = concentration: 1 μM, replicates: in singlicate
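Note: KINOMEscan kinase panel screen.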

SMILES	%Inh [1, 11] [%]	%Inh [2, 11] [%]	%Inh [3, 11] [%]	%Inh [4, 11] [%]	%Inh [5, 11] [%]	%Inh [6, 11] [%]	%Inh [7, 11] [%]	%Inh [8, 11] [%]	%Inh [9, 11] [%]	%Inh [10, 11] [%]	%Inh ([1]; 1 µM) [%]	%Inh ([2]; 1 µM) [%]	%Inh ([3]; 1 µM) [%]	%Inh ([4]; 1 µM) [%]	%Inh ([5]; 1 µM) [%]	%Inh ([6]; 1 µM) [%]	%Inh ([7]; 1 µM) [%]	%Inh ([8]; 1 µM) [%]	%Inh ([9]; 1 µM) [%]	%Inh ([10]; 1 µM) [%]
COc1cccc(-c2cc(-c3c[nH]nc3-c3ccccn3)ccn2)c1 [GW680338]	33	0	0	0	48	6	15	4	7	7										
O=S(=O)(c1ccc(-c2ccnc3[nH]ccc23)cc1)N1CCCC1 [GSK846226]	0	0	38	0	35	5	4	0	0	0										
Cc1ccc(NC(=O)Nc2cccc(Cl)c2)cc1-c1ccc(C(=O)Nc2ccncc2)cc1 [GSK1398468]	0	5	1	0	16	0	26	0	22	0										
O=C(Nc1n[nH]c2nc(-c3nccs3)c(Br)cc12)C1CC1 [SB-742251]	0	19	0	0	2	6	1	12	0	0										
Nc1nc(-c2nccs2)c(-c2ccnc3ccccc23)s1 [GW693542]	88	0	0	0	50	0	9	0	6	0										
Cc1cc(N2Cc3ccccc3C2)nc(Nc2ccc(S(=O)(=O)N3CCOCC3)cc2)n1.Cl [GSK1669917]	0	0	7	0	1	2	16	0	9	0										
CC(=O)Nc1nc2cnc(Nc3cc(NC(=O)c4cccc(CCC#N)c4)ccc3C)nc2s1	6	0	1	24	0	3	0	0	7	0										
Fc1cc(Cl)ccc1Nc1ccnc2cc(I)ccc12 [GW551191]	32	0	0	0	87	4	19	4	0	8										
CCn1c(-c2cccnc2O)nc2cnccc21 [SB-736715]	1	0	13	0	15	5	0	0	0	0										
Cc1cc(NCC(c2ccccc2)c2ccccc2)nc(NCc2ccc(C(F)(F)F)cc2)n1 [GW497681]	4	0	1	0	28	0	0	0	6	0										
Cn1cncc1-c1ccc2ncnc(Nc3ccc(OCc4ccccc4)cc3)c2c1 [GW320571]	20	23	0	19	0	2	28	0	0	0										
Cc1nnc(-c2ccc3occ(-c4ccc(S(C)=O)cc4)c3c2)[nH]1 (stereo not drawn)	5	0	7	0	36	4	0	5	17	1										
Cn1ccc2ncnc(Oc3cccc(C(=O)Nc4ccccc4)c3)c21	0	0	13	14	0	0	0	2	26	0										
Clc1cc(Cl)cc(Nc2ccnc(Nc3cc(Cl)cc(Cl)c3)n2)c1 [GSK175726]	7	0	4	13	22	0	9	0	13	3										
CC(C)(C)c1ccc(C(=O)Nc2cn3cc(-c4cccnc4)ccc3n2)cc1	0	13	36	4	47	11	23	0	13	0										
Cl.O=C(Nc1cccc(-c2nn3ncccc3c2-c2ccnc(Nc3cccnc3)n2)c1)c1c(F)cccc1F [GSK312879]	6	23	10	12	0	14	41	1	0	0										
Cc1ccc(NC(=O)Nc2cccc(C(F)(F)F)c2)cc1 [GSK955403]											0	7	27	0	23	2	0	7	0	22
Cc1cc(-c2ccc3c(c2)CC[C@@H](N[C@@H](C)c2ccccc2)C3)cnc1N.Cl [GW412617]	47	15	0	23	0	4	17	0	0	2										
